# Measured values: the supplement of paper PMC8728848
# This excerpt belongs to a sample that is enriched for the strongest signals.
# Tests used:
# Test in all cases: glycan array binding signal (z-score within array); higher = stronger binding
# Details in all cases: glycan notation: IUPAC condensed, linker removed
# Glc(a1-4)Glc = molecular target: Glc(a1-4)Glc
# Outline: (§1)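 Columns mapping to the same glycan were averaged after glycan names were converted to IUPAC-condensed notation. The data come from 3228 arrays in the Consortium for Functional Glycomics database, limited to those with an available protein sequence. Binding is reported as a within-array Z-score averaged across arrays of one protein sequence and across linkers.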
# Glc(b1-4)Glc = molecular target: Glc(b1-4)Glc
# Outline: as §1
# GlcA(b1-6)Gal = molecular target: GlcA(b1-6)Gal
# Outline: as §1
# [1] = molecular target: GlcA3S(b1-3)Gal(b1-4)GlcNAc(b1-2)Man
# Outline: as §1
# [2] = molecular target: GlcNAc(b1-2)Man(a1-3)[GlcNAc(b1-4)][GlcNAc(b1-2)Man(a1-6)]Man(b1-4)GlcNAc(b1-4)[Fuc(a1-6)]GlcNAc
# Outline: as §1
# [3] = molecular target: GlcNAc(b1-3)Gal(b1-4)GlcNAc(b1-3)Gal(b1-4)GlcNAc
# Outline: as §1
# [4] = molecular target: GlcNAc(b1-3)Gal(b1-4)GlcNAc(b1-3)Gal(b1-4)GlcNAc(b1-2)Man(a1-3)[GlcNAc(b1-3)Gal(b1-4)GlcNAc(b1-3)Gal(b1-4)GlcNAc(b1-2)Man(a1-6)]Man(b1-4)GlcNAc(b1-4)[Fuc(a1-6)]GlcNAc
# Outline: as §1
# [5] = molecular target: GlcNAc(b1-3)Gal(b1-4)GlcNAc(b1-3)Gal(b1-4)GlcNAc(b1-3)Gal(b1-4)GlcNAc(b1-2)Man(a1-3)[GlcNAc(b1-3)Gal(b1-4)GlcNAc(b1-3)Gal(b1-4)GlcNAc(b1-3)Gal(b1-4)GlcNAc(b1-2)Man(a1-6)]Man(b1-4)GlcNAc(b1-4)GlcNAc
# Outline: as §1
# [6] = molecular target: GlcNAc(b1-3)Gal(b1-4)GlcNAc(b1-3)Gal(b1-4)GlcNAc(b1-3)Gal(b1-4)GlcNAc(b1-3)Gal(b1-4)GlcNAc(b1-2)Man(a1-3)[GlcNAc(b1-3)Gal(b1-4)GlcNAc(b1-3)Gal(b1-4)GlcNAc(b1-3)Gal(b1-4)GlcNAc(b1-3)Gal(b1-4)GlcNAc(b1-2)Man(a1-6)]Man(b1-4)GlcNAc(b1-4)GlcNAc
# Outline: as §1
# [7] = molecular target: GlcNAc(b1-4)GlcNAc(b1-4)GlcNAc(b1-4)GlcNAc(b1-4)GlcNAc
# Outline: as §1
# Man(a1-6)Man = molecular target: Man(a1-6)Man
# Outline: as §1
# [8] = molecular target: Neu5Ac(a2-3)Gal(b1-3)GlcNAc
# Outline: as §1
# [9] = molecular target: Neu5Ac(a2-3)Gal(b1-4)GlcNAc(b1-2)Man
# Outline: as §1
# [10] = molecular target: Neu5Ac(a2-3)Gal(b1-4)GlcNAc(b1-3)Gal(b1-4)GlcNAc(b1-2)Man(a1-3)[Neu5Ac(a2-3)Gal(b1-4)GlcNAc(b1-3)Gal(b1-4)GlcNAc(b1-2)Man(a1-6)]Man(b1-4)GlcNAc(b1-4)GlcNAc
# Outline: as §1
# [11] = molecular target: Neu5Ac(a2-3)Gal(b1-4)GlcNAc(b1-3)Gal(b1-4)GlcNAc(b1-3)[Neu5Ac(a2-3)Gal(b1-4)GlcNAc(b1-3)Gal(b1-4)GlcNAc(b1-6)]GalNAc
# Outline: as §1
# [12] = molecular target: Neu5Ac(a2-3)Gal(b1-4)[Fuc(a1-3)]GlcNAc(b1-2)Man
# Outline: as §1
# [13] = molecular target: Neu5Ac(a2-3)Gal(b1-4)[Fuc(a1-3)]GlcNAc(b1-6)[Neu5Ac(a2-3)Gal(b1-3)]GalNAc
# Outline: as §1
# [14] = molecular target: Neu5Ac(a2-3)Gal6S(b1-4)GlcNAc
# Outline: as §1
# Neu5Ac(a2-3)GalNAc = molecular target: Neu5Ac(a2-3)GalNAc
# Outline: as §1
# [15] = molecular target: Neu5Ac(a2-3)[Neu5Ac(a2-6)]GalNAc
# Outline: as §1
# [16] = molecular target: Neu5Ac(a2-6)Gal(b1-4)GlcNAc(b1-2)Man
# Outline: as §1
# [17] = molecular target: Neu5Ac(a2-6)Gal(b1-4)GlcNAc(b1-2)Man(a1-3)[Gal(b1-4)GlcNAc(b1-2)Man(a1-6)]Man(b1-4)GlcNAc(b1-4)GlcNAc
# Outline: as §1
# [18] = molecular target: Neu5Ac(a2-6)Gal(b1-4)GlcNAc(b1-3)Gal(b1-4)[Fuc(a1-3)]GlcNAc(b1-3)Gal(b1-4)[Fuc(a1-3)]GlcNAc
# Outline: as §1
# [19] = molecular target: Neu5Ac(a2-6)GalNAc(b1-4)GlcNAc6S
# Outline: as §1
# [20] = molecular target: Neu5Ac(a2-8)Neu5Ac(a2-8)Neu5Ac(a2-8)Neu5Ac(a2-3)[GalNAc(b1-4)]Gal(b1-4)Glc
# Outline: as §1
# [21] = molecular target: Neu5Gc(a2-3)Gal(b1-3)GlcNAc
# Outline: as §1
# [22] = molecular target: Neu5Gc(a2-3)Gal(b1-4)GlcNAc
# Outline: as §1
# [23] = molecular target: Neu5Gc(a2-3)Gal(b1-4)GlcNAc(b1-3)Gal(b1-4)GlcNAc(b1-2)Man(a1-3)[Neu5Gc(a2-3)Gal(b1-4)GlcNAc(b1-3)Gal(b1-4)GlcNAc(b1-2)Man(a1-6)]Man(b1-4)GlcNAc(b1-4)GlcNAc
# Outline: as §1
binder,measurement,setting,value
Nc3LysM-2 (protein) AHVLQARQSVSCDFATAANTGDTCASFAAAWGITEAAFAKLNPGVSCPGNLIAGSEYCVIGTVSTGAPTTTKAATTSTTPPTTTTTTKATTLSTSTTSVSPTGPSPQMPSITSTCNKFYQVQSGDGCWSIEQAQGVSASDFMAWNKAVDAQCDNLWLGYYVCVGVKGGSSPPPTTTTKPASSSAPTPQMPNTVSNCKKFHKVVSGDGCWAIEQAAGISASDFAKWNPYVDAACDNLWLGYYVCIGV,glycan array binding signal (z-score),Glc(a1-4)Glc,-0.04
same,glycan array binding signal (z-score),Glc(b1-4)Glc,-1.11
same,glycan array binding signal (z-score),GlcA(b1-6)Gal,2.36
same,glycan array binding signal (z-score),[1],0.714
same,glycan array binding signal (z-score),[2],-0.543
same,glycan array binding signal (z-score),[3],0.247
same,glycan array binding signal (z-score),[4],3.4
same,glycan array binding signal (z-score),[5],-0.959
same,glycan array binding signal (z-score),[6],-0.307
same,glycan array binding signal (z-score),[7],3.61
same,glycan array binding signal (z-score),Man(a1-6)Man,0.852
same,glycan array binding signal (z-score),[8],0.767
same,glycan array binding signal (z-score),[9],0.06
same,glycan array binding signal (z-score),[10],4.26
same,glycan array binding signal (z-score),[11],-0.674
same,glycan array binding signal (z-score),[12],-0.075
same,glycan array binding signal (z-score),[13],2.08
same,glycan array binding signal (z-score),[14],-0.155
same,glycan array binding signal (z-score),Neu5Ac(a2-3)GalNAc,-1.24
same,glycan array binding signal (z-score),[15],0.668
same,glycan array binding signal (z-score),[16],0.422
same,glycan array binding signal (z-score),[17],-0.256
same,glycan array binding signal (z-score),[18],0.118
same,glycan array binding signal (z-score),[19],-2.04
same,glycan array binding signal (z-score),[20],0.938
same,glycan array binding signal (z-score),[21],0.959
same,glycan array binding signal (z-score),[22],-0.122
same,glycan array binding signal (z-score),[23],-0.459
